The full ranking holds about 33,000 sequences; the median of “e-score” is about -0.053, and the highest 2% start at about 0.38. The list comes from a sample in which the highest values are over-represented; it also holds similar and randomly drawn sequences.

The assay addresses T1, SIX1 homeodomain (reference allele) (human, UniProt Q15475 108-198).
T1 sequence: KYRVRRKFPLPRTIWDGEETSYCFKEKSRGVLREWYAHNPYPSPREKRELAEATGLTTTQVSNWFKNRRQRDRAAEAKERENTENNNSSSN
The experiment in a line: universal protein binding microarray; Universal all-10-mer PBM (8x60K, AMADID 030236), 300 nM GST-tagged protein, Alexa Fluor 488 anti-GST; buffer, salt, pH and temperature not stated (as in Berger); high values mean tight binding. The conditions noted are these: protein: ivt; tags: N-terminal GST; dsDNA, one strand shown. A digest of the protocol:
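Homeodomains carrying a GST tag were produced by in vitro transcription/translation, then quantified by anti-GST western blot against a recombinant GST standard curve. Duplicate applications at 300 nM final concentration were made to universal 'all 10-mer' protein binding microarrays in 8×60K format. The Universal PBM Analysis Suite was used to express binding as 8-mer E-scores.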
With GCGTATCA, the binding signal is 0.481 ± 0.00534 E-score.
The result for CCGGATCG reads 0.417 ± 0.0468 E-score; that for CATATCCC, 0.352 ± 0.0303 E-score.
The result for CATACCCG reads 0.259 ± 0.0615 E-score; that for AACTGATA, 0.409 ± 0.0324 E-score.
For the sequence AAGGGTGA, the binding signal stood at 0.21 ± 0.0127 E-score.
The result for AGGGTAAT reads 0.205 ± 0.0122 E-score; that for ATATAAGG, 0.189 ± 0.0368 E-score; that for ATACGGAC, 0.193 ± 0.00348 E-score.
For TAGTGTGA, the binding signal turned out to be 0.184 ± 0.00834 E-score.
The figure for CGATGCAG is 0.21 ± 0.0529 E-score.
Take ATCCGGAT: the binding signal was 0.446 ± 0.0263 E-score.
For GATATCGC, the binding signal was 0.468 ± 0.0155 E-score.
The figure for TACCCCCA is 0.243 ± 0.0116 E-score.
The figure for CAGGATCC is 0.354 ± 0.0257 E-score.
The result for ATACCTGC reads 0.342 ± 0.0303 E-score; that for ATGAGATA, 0.262 ± 0.0851 E-score.
ATACCGTA: the binding signal was found to be 0.391 ± 0.00392 E-score.
The result for ACGATCAG reads 0.1967 ± 0.000827 E-score.
The figure for TATCGCAA is 0.33 ± 0.0108 E-score; for GGGGATCA it is 0.4469 ± 0.0011 E-score.
The figure for TCAGCTCA is 0.162 ± 0.0286 E-score; for ATCCCCTA it is 0.374 ± 0.0124 E-score; for CTAATACC it is 0.285 ± 0.0649 E-score.
For the sequence CGCATATA, the binding signal was determined as 0.158 ± 0.0261 E-score.
Consider ATTGATGC, for which the binding signal was 0.182 ± 0.0328 E-score.
The figure for ATACCCTG is 0.439 ± 0.0103 E-score; for AGATACAT it is 0.329 ± 0.00303 E-score.
The figure for ATCATGTA is 0.257 ± 0.0225 E-score; for CTATTATC it is 0.189 ± 0.0626 E-score; for TAATATAA it is 0.257 ± 0.0514 E-score.
The figure for AAACACCC is 0.253 ± 0.0462 E-score; for GATAGCGA it is 0.251 ± 0.00148 E-score.
For AGATACTA, the binding signal was 0.316 ± 0.0687 E-score.
The result for ACGATCCC reads 0.337 ± 0.0613 E-score.
The result for CGTCGATC reads 0.157 ± 0.105 E-score; that for CATACCAG, 0.171 ± 0.0153 E-score.
The result for ATATCGCA reads 0.42 ± 0.0293 E-score.
Take ATCGGTGG: the binding signal amounted to 0.189 ± 0.0514 E-score.
On to ATTTAATA, for which the binding signal was 0.164 ± 0.0598 E-score.
The figure for CATCCCGA is 0.175 ± 0.0394 E-score.
Consider ATCAGATG, for which the binding signal came to 0.319 ± 0.0136 E-score.
The result for ATTGTATC reads 0.367 ± 0.0214 E-score; that for ATCATATA, 0.271 ± 0.0327 E-score.
Take AGATCAAC: the binding signal was 0.264 ± 0.0411 E-score.
As for ACTCGGAT, the binding signal turned out to be 0.38 ± 0.00767 E-score.
With ATAGCCCC, the binding signal was determined as 0.181 ± 0.0335 E-score.
The figure for ATACATTA is 0.223 ± 0.0139 E-score; for GAGACACC it is 0.306 ± 0.032 E-score.
For the sequence GATACTCC, the binding signal was determined as 0.45 ± 0.00694 E-score.
The result for ATCCCTCA reads 0.312 ± 0.0176 E-score; that for ATCAACAG, 0.209 ± 0.0732 E-score.
The figure for CCGTATTA is 0.322 ± 0.00404 E-score; for ATCCCCGG it is 0.307 ± 0.0247 E-score; for ACCTATCA it is 0.336 ± 0.0088 E-score.
The figure for ACGATCCT is 0.347 ± 0.0269 E-score; for CAGGACAC it is 0.187 ± 0.0771 E-score; for CCGTATCG it is 0.457 ± 0.0169 E-score.
Turning to TCAGATGA, the binding signal was found to be 0.3071 ± 0.00299 E-score.
The result for GCAGATCC reads 0.272 ± 0.0482 E-score.
On to CCTATCAG, for which the binding signal came to 0.326 ± 0.00869 E-score.
The figure for GTGGTGTA is 0.286 ± 0.0221 E-score; for CACCCCAC it is 0.263 ± 0.128 E-score; for CCGGCATC it is 0.201 ± 0.0414 E-score.
Turning to CGAGGATA, the binding signal amounted to 0.384 ± 0.0112 E-score.
The result for ATACGTGC reads 0.358 ± 0.0375 E-score; that for GAACAATA, 0.2 ± 0.0128 E-score.
The result for AGGGTGTC reads 0.4355 ± 0.00243 E-score; that for ATTCCGTG, 0.156 ± 0.0528 E-score; that for ATATCCAC, 0.395 ± 0.0197 E-score.
The result for ATCGGAAA reads 0.159 ± 0.00362 E-score; that for ATTATACC, 0.389 ± 0.0376 E-score; that for ATCATAAT, 0.229 ± 0.0622 E-score.
For the sequence GGATCAGA, the binding signal came out at 0.414 ± 0.0101 E-score.
The result for AGATCAGG reads 0.284 ± 0.0116 E-score; that for AATACGAG, 0.233 ± 0.00564 E-score; that for GAGTATAA, 0.179 ± 0.136 E-score.
The result for CACTCCGG reads 0.195 ± 0.0209 E-score; that for GGACACGA, 0.176 ± 0.0225 E-score; that for ACTAGTAT, 0.249 ± 0.0623 E-score.
The figure for GTGGATAA is 0.2486 ± 0.00124 E-score; for AGCTGGAT it is 0.248 ± 0.0399 E-score.
As for CGATCACC, the binding signal was 0.34 ± 0.0407 E-score.
ATCGATCC: the binding signal is 0.389 ± 0.0532 E-score.
The result for CATTATAC reads 0.28 ± 0.0245 E-score; that for ACGTATTC, 0.234 ± 0.0548 E-score; that for CATCTCAG, 0.227 ± 0.014 E-score.
